This is a sample that favours compounds with a hit; in the whole collection about 4.5% have one here.
Beta cell apopt – beta cell apoptosis inhibition; AID 435005; INS-1E cytokine-induced death, ATP luminescence, 48 h; percent of positive-control rescue, neutral wells zero; 300,000 compounds, 0.8% hits; protection from apoptosis, % (concentration not given with the values);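 active = Every replicate reaches about 75%, or at least half do and their mean reaches it too, limit read from the data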;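 note: higher means more ATP so stronger rescue from cytokine killing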
Jurkat NFkB inh – inhibitors of the PMA/ionomycin-induced NF-kB reporter in Jurkat cells. AID 435003. PMA/ionomycin-induced NF-kB luciferase reporter, luminescence. inhibition, % at 4 µM. 330,000 compounds, 0.53% hits; in the data active = inhibition above about 50%
697 NFkB inh – lowers PMA/ionomycin-induced NF-kB signal in 697 B cells; 697 B-cell NF-kB luciferase reporter, 16 h; inhibition, % at 4 µM; 330,000 compounds, 0.33% hits; in the data active = inhibition above about 35%
Mdm2 MdmX PPI – human Mdm2/MdmX binding inhibition; O15151+Q00987; SaOS-2 split-luciferase Mdm2/MdmX complementation, luminescence; inhibition, % at 8 µM; 330,000 compounds, 3% hits; AID 485346;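 active = inhibition of at least 50% at 8 µM in the primary screen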
Gli-Sufu block – antagonists of Gli-Sufu signaling | Sufu-KO-LIGHT fibroblasts, Gli luciferase reporter luminescence | inhibition, % at 5 µM | 340,000 compounds, 0.74% hits;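 active = inhibition above about 55%, limit read from the data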
CSC inhib – cancer stem cell inhibition. 300,000 compounds, 1.1% hits. inhibition, % at 7.5 µM. AID 2717. cancer stem cell-like cells viability, luminescence; in the data active = inhibition above about 75%; tested in HMLE shEcad cells
Jurkat NFkB conf – inhibitors of the PMA/ionomycin-induced NF-kB reporter in Jurkat cells, retest | AID 435020 | Jurkat NF-kB luciferase, 16 h | shares compounds with Jurkat NFkB inh | 2,700 compounds, 27% hits | inhibition, % at 4 µM;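 active = inhibition reaching about 45% at 4 µM in either replicate, limit read from the data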
697 NFkB conf – lowers PMA/ionomycin-induced NF-kB signal in 697 B cells | inhibition, % at 4 µM | AID 449746 | 697 B-cell NF-kB luciferase, 16 h | 2,000 compounds, 35% hits | shares compounds with 697 NFkB inh; in the data active = inhibition mostly above about 28%, no sharp cut-off; inactive = mostly below about 22%
Mdm2 MdmX conf – confirmation of human Mdm2/MdmX interaction inhibitors. shares compounds with Mdm2 MdmX PPI. Mdm2-MdmX binding, luminescent assay. inhibition, % at 8 µM. 10,000 compounds, 55% hits; in the data active = inhibition above about 40%
Full FLuc ctr – full-length luciferase inhibition in Mdm2/MdmX counter-screen | shares compounds with Mdm2 MdmX PPI | SaOS-2 full-length luciferase counterscreen, luminescence | inhibition, % at 8 µM | 6,200 compounds, 77% hits;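 active = mean inhibition at 8 µM reaching about 37%, which flags the compound as non-specific, limit read from the data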;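 note: p53-null SaOS-2 cells with luciferase driven by a doxycycline-inducible promoter; compound on cells about two nights before reading with doxycycline added after day one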
Gli-Sufu confirm – confirmation of Gli-SUFU pathway antagonists. shares compounds with Gli-Sufu block. Sufu-KO-LIGHT cells, Gli luciferase reporter, luminescence. inhibition, % at 5 µM. 2,500 compounds, 40% hits;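 active = mean inhibition at 5 µM reaching about 45%, limit read from the data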
Gli cytotox – counter-screen for Gli-SUFU antagonists: cytotoxicity; 2,500 compounds, 32% hits; cytotoxicity, % at 5 µM; Sufu-KO-LIGHT cells cytotoxicity, ATP luminescence; shares compounds with Gli-Sufu block;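 active = mean cytotoxicity at 5 µM above about 25%, limit read from the data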;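 note: cells exposed to compound overnight for roughly 16 to 18 hours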
Wnt3a cs – counter-screen for Gli-SUFU antagonists: Wnt3a reporter inhibition; shares compounds with Gli-Sufu block; Wnt-LIGHT cells, Wnt3a-driven luciferase reporter, luminescence; inhibition, % at 6.25 µM; 2,500 compounds, 20% hits; AID 651995;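 active = mean inhibition above about 25%, limit read from the data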
A number is an active result; – = inactive; ? = inconclusive; · = no result given.

SMILES	Beta cell apopt	Jurkat NFkB inh	697 NFkB inh	Mdm2 MdmX PPI	Gli-Sufu block	CSC inhib	Jurkat NFkB conf	Mdm2 MdmX conf	Full FLuc ctr	Gli-Sufu confirm	Gli cytotox	Wnt3a cs	others
CCn1ncc(C2=NOC(C(=O)NCc3ccc(Cl)cc3)C2)c1C (centres undefined)	–	74.1	–	–	–	–	49.6	·	·	50.0	45.4	–
Cc1ncoc1C(=O)NC1CCCc2c1cnn2-c1ccc(C(C)(C)C)cc1 (centres undefined)	·	59.6	–	–	–	·	59.0	·	·	45.1	–	–
CCN(CC)S(=O)(=O)c1cc(NC(=O)CNc2cccc(S(=O)(=O)N3CCCC3)c2)ccc1C	89	57	–	–	72	–	60	·	·	66	31	–
O=C(N=Nc1c(O)[nH]c2ccccc12)Nc1ccccc1	·	·	·	·	–	·	·	·	·	·	·	·
COC(=O)c1ccccc1NC(=O)Cn1c(-c2nonc2N)nc2ccccc21	–	83.0	–	–	57.9	·	50.6	·	·	62.7	62.5	–
Cc1cc2nc(-c3cccnc3SCC(=O)NCc3ccco3)[nH]c2cc1C	–	–	–	–	–	–	·	·	·	·	·	·
COc1ccc(C(C(=O)NC2CCCCC2)N(C(=O)CCl)c2ccc(OC)cc2)cc1 (centres undefined)	–	93.5	98.2	99.5	84.0	–	–	100.1	50.0	–	–	–	697 NFkB conf=80.1
CCOc1cccc(-c2c(C(=O)N/N=C(\C)c3ccncc3)nnn2-c2nonc2N)c1	·	–	–	–	–	–	·	·	·	·	·	·
O=C(NC1CCN(Cc2ccccc2)CC1)c1ccc2c(c1)[nH]c(=O)n2Cc1ccc(F)cc1	–	64	–	–	–	–	–	·	·	–	–	–
CN(C)CCn1c2ccccc2c2nc3ccc([N+](=O)[O-])cc3cc21	–	60	–	100	–	?	–	84	60	–	–	–	697 NFkB conf=–
CC(C)(C)c1ccc(C(=O)O/N=C(\N)c2ccccn2)cc1	–	59	–	98	86	–	86	97	–	91	–	102
CCn1c(/C=C/Nc2ccccc2)[n+](CC)c2cc(Cl)c(Cl)cc21	–	70	–	98	66	–	–	–	·	61	–	–
CCCCc1ccc(CC(=O)Nc2cc(S(=O)(=O)N3CCOCC3)ccc2O)cc1	–	–	–	–	–	·	·	·	·	·	·	·
COc1ccc(CCNc2ncnc3c2nnn3Cc2ccccc2)cc1OC	–	–	–	–	–	–	·	·	·	·	·	·
CC1(C)CC(=O)c2c(O)cc(OCc3ccc(Br)cc3)cc2O1	–	–	–	–	96	–	–	·	·	–	–	–
COc1ccc(C#Cc2ccc3c(c2)c(=O)c2ccccc2n3C)cc1	–	–	–	–	–	–	·	·	·	·	·	·
C/C(=N\NC(=O)C1COc2ccccc2O1)c1ccccn1 (centres undefined)	–	72.9	–	–	89.0	–	–	·	·	73.0	44.3	52.8
COC(=O)C(C)Sc1nc2c(cnn2-c2ccccc2)c(=O)[nH]1 (centres undefined)	–	–	–	–	–	–	·	·	·	·	·	·
C[C@]12CC[C@H](O)CC1=CCC1C2CC[C@@]2(C)C1CC[C@@H]2NC(=O)[C@@H](N)Cc1cnc[nH]1 (some centres undefined)	·	·	·	·	–	·	·	·	·	·	·	·
CCOc1ccccc1CNS(=O)(=O)c1ccc(-c2cnc(C3CC3)o2)cc1	·	57.5	–	60.5	–	·	55.0	60.0	83.6	55.4	58.6	–
CCOc1ccc(S(=O)(=O)Nc2cccc(C(=O)NCCCn3ccnc3)c2)cc1	–	–	–	–	·	·	·	·	·	·	·	·
Brc1ccc(-c2csc3[n+]2CCCCC3)cc1	–	–	–	–	–	–	·	·	·	·	·	·
O=C(NCC1CCCO1)c1cn(Cc2ccccc2Cl)nc1-c1ccccc1 (centres undefined)	·	–	–	–	–	·	·	·	·	·	·	·
CC(=O)Nc1ccc(-c2csc(Nc3cc(C)ccn3)n2)cc1	–	–	–	–	–	–	·	·	·	·	·	·
CCn1c(C(=O)O)c(S(=O)(=O)c2ccc(Cl)cc2)c2ccccc21	–	–	–	–	–	–	·	·	·	·	·	·
SMILES	Beta cell apopt	Jurkat NFkB inh	697 NFkB inh	Mdm2 MdmX PPI	Gli-Sufu block	CSC inhib	Jurkat NFkB conf	Mdm2 MdmX conf	Full FLuc ctr	Gli-Sufu confirm	Gli cytotox	Wnt3a cs	others
Cc1cc(NC(=O)CSc2ccc(-c3nc4cc(C)c(C)cc4[nH]3)cn2)no1	–	–	–	–	96.6	–	–	·	·	–	26.9	–
COc1ccc(S(=O)(=O)N2CC(=O)Nc3ccccc32)cc1	·	–	–	–	·	–	·	·	·	·	·	·
CC(C)n1c(CN(C)Cc2ccccc2)nc2c1c(=O)n(C)c(=O)n2C	96	57	–	–	70	–	53	·	·	78	–	48
CN1/C(=C\C(=O)c2ccco2)C(C)(C)c2ccccc21	99	57	–	–	84	–	–	·	·	81	35	–
O=C(c1ccc(-c2cc(O)c3ncccc3c2)cc1)N1CCNCC1	–	–	–	–	–	·	·	·	·	·	·	·
Nc1nc(Cl)nc2c1ncn2[C@H]1C[C@H](O)[C@@H](CO)O1	–	64.5	57.1	87.1	83.5	75.9	–	74.2	–	67.8	25.1	50.1	697 NFkB conf=68.2
Cc1nn(-c2ccccc2)c(Cl)c1CN(C(=O)CCl)c1ccc(Cl)cc1	–	·	·	·	–	–	·	·	·	·	·	·
CC(Nc1ncnc2ccccc12)c1ccccc1 (centres undefined)	96	50	–	–	63	–	63	·	·	73	34	41
C/C=C/COC(=O)c1[nH]c2c(c1C)C(=O)CC(c1ccco1)C2 (centres undefined)	–	58.6	–	64.9	56.2	–	42.8	56.0	73.0	67.0	60.1	–
Cc1cc(/C=N/n2cnnc2)c(C)n1-c1ccc(OCc2ccc(Cl)cc2Cl)cc1	113.0	70.2	40.2	73.6	82.3	103.1	–	–	·	81.6	34.7	67.9	697 NFkB conf=–

From PubChem BioAssay
